The list is not random: actives were taken first. Their share in the collection is about 12%.
L3MBTL1 inh = blocks human L3MBTL1. Potency, µM (top dose mostly 57.1 µM), hits mostly inhibitors. AlphaScreen L3MBTL1–H3K9me1 peptide binding. hit rate 0.66% among 230,000; also: nearly all actives have a fitted effect of over 60% in size
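L3MBTL1 50 nM + b-AHA-H3(1-15)K9me1 75 nM, 30 min RT; compound added, 30 min RT; streptavidin donor/Ni-chelate acceptor beads 10 ug/mL each final, 30 min RT dark; AlphaScreen read.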
JMJD2A Tudor inh = inhibitors of human JMJD2A Tudor domain. O75164. AlphaScreen JMJD2A-Tudor / H3K4me3 peptide binding. Potency, µM (titrated, usually from 114 µM), hits mostly inhibitors. hit rate 4.4% among 390,000; also: nearly all actives have a fitted effect of over 50% in size
Target sequence (O75164 whole entry, looked up, the tested form may be a part): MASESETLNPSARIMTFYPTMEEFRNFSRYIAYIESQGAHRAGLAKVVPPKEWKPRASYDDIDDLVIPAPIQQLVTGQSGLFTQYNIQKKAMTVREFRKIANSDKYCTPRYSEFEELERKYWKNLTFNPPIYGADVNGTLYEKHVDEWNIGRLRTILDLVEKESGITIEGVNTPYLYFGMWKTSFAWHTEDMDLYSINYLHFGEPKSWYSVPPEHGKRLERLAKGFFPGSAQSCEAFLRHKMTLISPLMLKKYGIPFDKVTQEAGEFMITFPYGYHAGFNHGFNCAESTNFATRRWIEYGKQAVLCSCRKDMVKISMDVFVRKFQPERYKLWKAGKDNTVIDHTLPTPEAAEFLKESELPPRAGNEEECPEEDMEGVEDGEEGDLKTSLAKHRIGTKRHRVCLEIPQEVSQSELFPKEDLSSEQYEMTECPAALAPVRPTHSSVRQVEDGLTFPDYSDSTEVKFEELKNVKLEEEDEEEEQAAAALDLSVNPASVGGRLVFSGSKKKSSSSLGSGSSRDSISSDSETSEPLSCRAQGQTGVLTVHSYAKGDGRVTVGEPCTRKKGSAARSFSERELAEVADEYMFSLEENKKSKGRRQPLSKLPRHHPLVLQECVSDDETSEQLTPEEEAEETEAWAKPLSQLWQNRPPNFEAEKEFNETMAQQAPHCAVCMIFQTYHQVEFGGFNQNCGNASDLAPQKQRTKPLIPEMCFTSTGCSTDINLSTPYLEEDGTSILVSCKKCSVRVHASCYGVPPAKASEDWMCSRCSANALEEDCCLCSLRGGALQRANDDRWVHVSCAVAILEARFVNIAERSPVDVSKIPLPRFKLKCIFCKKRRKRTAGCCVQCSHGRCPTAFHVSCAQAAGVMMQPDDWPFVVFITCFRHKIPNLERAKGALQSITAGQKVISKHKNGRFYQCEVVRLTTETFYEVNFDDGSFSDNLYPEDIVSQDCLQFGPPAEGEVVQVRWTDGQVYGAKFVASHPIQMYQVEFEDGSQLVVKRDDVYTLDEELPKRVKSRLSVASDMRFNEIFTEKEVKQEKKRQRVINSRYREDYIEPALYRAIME
Sfp PPTase inh = blocks B. subtilis Sfp PPTase activity | Biochemical Sfp PPTase activity, qHTS | AID 1490 | hit rate 3.5% among 310,000 | Potency, µM, usual class: inhibitors;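 also: the enzyme is Sfp with the accession as filed and its product quenches rhodamine fluorescence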
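Compounds were incubated with enzyme (final 15 nM) for 15 min at room temperature before substrate addition started the reaction. Fluorescence at 525 nm excitation, 598 nm emission was recorded immediately and after 30 minutes.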
HP1b binding inh = blocks HP1-beta chromodomain binding to methylated histone tails. AlphaScreen HP1-beta / biotin-H3K9me3 peptide binding. hit rate 0.56% among 390,000. P83916. AID 540317. Potency, µM (doses to about 114 µM), usual class: inhibitors; also: nearly all actives have a fitted effect of over 70% in size
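AlphaScreen: HP1-beta (50 nM) preformed 30 min with biotin-H3(1-18)K9me3 peptide (50 nM) in PBS pH 7.4, 0.01% Tween-20. Compound added for 30 min at RT, then streptavidin donor/nickel chelate acceptor beads (10 ug/mL) for 30 min.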
BAZ2B block = BAZ2B (human) inhibition; Q9UIF8; AlphaScreen BAZ2B-H3K14Ac peptide displacement; Potency, µM (highest dose often 114 µM), usual class: inhibitors; hit rate 4.4% among 360,000; AID 504333; also: nearly all actives have a fitted effect of over 60% in size
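Protein-peptide AlphaScreen: BAZ2B 50 nM, b-H3K14Ac 50 nM, 1x PBS pH 7.4 + 0.01% Tween-20. Preincubation 30 min RT; cpd 30 min RT (top 110 uM); beads 20 min RT, light-protected.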
G9a block = blocks human histone lysine methyltransferase G9a | hit rate 8.8% among 350,000 | Potency, µM (titrated, usually from 102 µM), usual class: inhibitors | G9a H3K9 monomethylation, AlphaScreen, 2 h; also: nearly all actives have a fitted effect of over 75% in size
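Quantitative HTS format: methyltransferase activity on a biotin-tagged H3K9 peptide is measured by AlphaScreen, using a rabbit anti-monomethyl-H3K9 antibody with streptavidin donor and anti-IgG acceptor beads. Final levels are 20 nM enzyme, 500 nM peptide, 20 uM SAM; 2 h RT.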
A number is an active result; - = inactive; ? = inconclusive; . = no result given; ! = not confirmed by another sample; [ ] = another dose, or the depositor's remark. Calls follow the shape of the dose curve; as a rule, active = well fitted curve in the direction sought with a large enough effect; inconclusive = small, poorly fitted or top-dose-only effect, or another doubt; inactive = no such curve, though single readings can be large; an effect the other way counts as inactive or inconclusive.

SMILES | L3MBTL1 inh | JMJD2A Tudor inh | Sfp PPTase inh | HP1b binding inh | BAZ2B block | G9a block
Cc1ccccc1NC(=O)CCC(=O)N1CCSc2ccccc21 | . | - | . | - | - | -
COc1ccc(S(=O)(=O)NCCN2CCOCC2)c2ccccc12 | - | - | - | - | - | 28µM
CCOC(=O)c1c(C)[nH]c(C2=NNC(=Nc3ccccc3OC)SC2)c1C | - | 50.1µM | 79.4µM | ? | ? | ?
CN(C)c1cccc2c(S(=O)(=O)Nc3ccccn3)cccc12 | - | - | - | - | - | -[12.7 µM]
O=C(O)[C@@H]1CSC2(CCSC2)N1 (some centres undefined) | - | . | 45µM | . | . | ?
CCOC(=O)c1ccc(NC(=O)CC2S/C(=N/N=C3/NC(=O)CS3)NC2=O)cc1 (centres undefined) | . | ? | - | - | - | -
Cc1ccc(-c2cn(-c3ccc(Cl)cc3)c(S(=O)(=O)CC(=O)Nc3ccccc3)n2)cc1 | . | ? | . | - | - | ?
O=C(O)CNC(=O)/C(=C/c1ccco1)NC(=O)/C=C/c1ccccc1 | ? | - | 56µM | - | ? | ?
CCOCCc1nn2c(=O)cc(COC(=O)C(CC)c3ccccc3)nc2s1 (centres undefined) | . | - | . | - | - | -
Cc1ccc(-c2csc(Nc3ccc(S(N)(=O)=O)cc3)n2)o1 | - | 56.2µM | 10µM | ? | 44.7µM | 4.47µM
Cc1ccc(OCCSc2ncnc3nc[nH]c23)cc1 | . | - | - | - | - | 39.8µM
CCOc1ccc(NC(=O)CC2C(=O)N(c3cccc(C)c3)C(=O)N2Cc2cccnc2)cc1 (centres undefined) | . | - | . | - | - | -
COc1ccc(/C=N/NS(=O)(=O)c2ccc(C)cc2)cc1OC(=O)c1ccc(C)cc1 | . | - | - | - | - | ?
Cc1ccc(/C=C/C(=O)c2ccccc(=O)c2O)cc1C | - | 79.4µM | ? | ? | 70.8µM | 28.2µM
COc1cccc(C(=O)NCCS(=O)(=O)NCc2ccccn2)c1 | - | 2.5µM | . | - | - | ?
CCOC(=O)c1cc(CC)sc1N1C(=O)CC(Sc2ccccc2C(=O)O)C1=O (centres undefined) | - | - | 3.5µM | - | 63µM | 1.8µM
COC(=O)[C@@H]1C2CC3c4[nH]c5cc(OC)ccc5c4CCN3CC2C[C@H](OC(=O)c2cc(OC)c(OC)c(OC)c2)C1OC (some centres undefined) | . | . | - | . | . | ?
CCOC(=O)C1CCCCN1Cc1cc(OC)ccc1OC (centres undefined) | . | 18µM | - | ? | ? | 13µM
CCOC(=O)c1cccc(NC(=O)NC(C)c2c(-n3cccc3)sc3c2CCN(C)C3)c1 (centres undefined) | . | ? | . | - | ? | ?
Cc1cc(C)cc(OCCCCn2cncn2)c1 | - | 28µM | - | ? | ? | 10µM
COCCNC(=O)c1nc2ccccc2s1 | - | - | - | - | - | -
CCc1cc(OCCOCCN(C)C)ccc1Cl | - | 2.2µM | - | ? | ? | ?
CCCCCCCC/C=C\CCCCCCCC(=O)NC(C)C(=O)O (centres undefined) | . | . | - | . | . | .
COc1ccc(OC)c(NC(=S)N(CCc2c(C)[nH]c3ccc(C)cc23)Cc2cccs2)c1 | - | ? | - | - | ? | 45µM
OC(COc1ccccc1Br)CN1CCNCC1 (centres undefined) | - | - | - | - | - | ?
SMILES | L3MBTL1 inh | JMJD2A Tudor inh | Sfp PPTase inh | HP1b binding inh | BAZ2B block | G9a block
Cc1ccc(NC(=O)C(=O)c2cc(C)n(-c3ccc(F)cc3)c2C)cc1C | . | - | . | - | ? | -
CCCCN(C(=S)Nc1cccc(SC)c1)C1CCN(C(C)=O)CC1 | . | - | - | - | - | -
CCCCN(CCCC)C(=O)CN(C)S(=O)(=O)c1ccc2c(c1)c(=O)n(C)c(=O)n2C | . | - | . | - | - | -
COc1ccc(S(=O)(=O)N2CCN(Cc3ccc4c(c3)OCO4)CC2)cc1 | . | - | - | - | ? | -
CC(=O)Nc1ccc(NC(=O)CSc2ccc(C(F)(F)F)cc2[N+](=O)[O-])cc1 | - | - | - | - | - | 44.7µM
O=[N+]([O-])c1ccc(S(=O)(=O)N2CCn3cccc3C2c2ccc(Br)cc2)cc1 (centres undefined) | . | ? | . | - | ? | 7.94µM
COc1ccc(-c2cc(C(F)F)n3ncc(C(=O)Nc4c(C)n(C)n(-c5ccccc5)c4=O)c3n2)cc1 | - | -[11.4 µM] | - | - | - | -
Cc1ccc(NC(=O)CN(C)C(=O)c2ccc3[nH]c4c(c3c2)CC(C)CC4)cc1 (centres undefined) | - | 45µM | . | ? | ? | ?
c1cncc(CNC2CCCc3ccccc32)c1 (centres undefined) | - | ? | - | - | - | 45µM
CC(=O)Nc1ccc(NC(=O)c2cc3sccc3n2Cc2ccc(Cl)cc2)cc1 | . | - | . | - | - | -
CCOc1ccc(NC(=O)CCS(=O)(=O)c2ccc(Br)cc2)cc1 | . | 17.8µM | - | 20µM | 35.5µM! | 44.7µM
CCOC(=O)CN1NC2(CCC(C(C)(C)C)CC2)NC1=S (centres undefined) | - | 40µM | 22µM | - | ? | -[12.7 µM]
Cc1[nH]n(-c2ccccc2)c(=O)c1/C=N/N(c1ccccc1)c1ccccc1 | - | 39.8µM | - | ? | ? | -[0.501 µM]
CSc1ccccc1NC(=O)CN(C)Cc1c(O)ccc2ccccc12 | . | 56µM | - | - | ? | 2.2µM
COc1ccc(NS(=O)(=O)c2cccc(C(=O)NCc3ccccn3)c2)cc1 | - | - | . | - | - | -
Brc1ccc(CNc2nc3ccccc3n2CCN2CCCCC2)cc1 | - | - | - | - | ? | 45µM
CCOc1ccccc1/C=N/n1c(C2CCCCC2)n[nH]c1=S | . | ? | - | - | - | 14µM
CC(C)CC(=O)N1CCN(C(=O)c2ccco2)CC1 | . | - | - | - | - | -
CCn1cc(C(=O)O)c(=O)c2cnc(N3CCN(C(=S)Nc4ccc(F)cc4)CC3)nc21 | - | - | - | - | - | -
CCCCCCCCCCCCCCCCCC(=O)OCC(O)CO (centres undefined) | . | . | - | . | . | -
Cc1cccc(C2CN(C)CCc3c2cc(O)c(O)c3Cl)c1 (centres undefined) | - | - | . | - | - | 24µM
CC(=O)C1=C(C)N(Cc2ccco2)C(=O)N[C@@H]1c1ccccc1 | . | . | - | . | . | .
COC(=O)c1ccc2c(c1)NC(=O)C(N1CCOCC1)S2 (centres undefined) | - | - | - | - | - | -
O=S(=O)(Cc1ccccc1)N(O)c1ccccc1 | . | - | 50.1µM | - | ? | 20µM
Cc1cc(C(=O)COc2nncc3ccccc23)c(C)n1C | - | - | - | - | - | 79.4µM
SMILES | L3MBTL1 inh | JMJD2A Tudor inh | Sfp PPTase inh | HP1b binding inh | BAZ2B block | G9a block
O=C1CCC/C1=C/Nc1cccc(F)c1 | - | 50µM | - | - | - | .
CCc1nnc(NS(=O)(=O)c2ccc(N=Cc3c(C)[nH]n(-c4ccc(C)c(C)c4)c3=O)cc2)s1 | - | - | - | - | 50.1µM | -
COc1cc(C(c2c(C)[nH][nH]c2=O)c2c(C)[nH][nH]c2=O)ccc1OS(=O)(=O)c1ccc(C)cc1 | . | - | - | - | - | 2.8µM
O=C1NC(=Nc2ccccc2Cl)S/C1=C\c1cccc([N+](=O)[O-])c1 | - | ? | - | - | 50µM | ?
C/C(=N\Nc1ccc(F)cc1F)c1ccc(F)cc1 | - | . | - | . | - | -[0.501 µM]
Nc1nc2c(F)cccc2s1 | - | - | - | - | - | -
Cc1ccccc1-n1c(C)nnc1SCC(=O)NNC(=O)c1ccccc1 | - | - | - | - | - | -
COC(=O)[C@H]1[C@H]2C[C@@H]3c4[nH]c5cc(OC)ccc5c4CCN3C[C@H]2C[C@@H](OC(=O)c2cc(OC)c(OC)c(OC)c2)[C@@H]1OC | ? | 56.2µM | - | ? | 28.2µM | 22.4µM!
O=C1N/C(=C/c2cccn2-c2ccc(F)cc2)C(=O)N1Cc1ccccc1F | - | - | - | - | - | ?

From PubChem BioAssay
